Assay results reported in the supplement of paper PMC12819154, “High-throughput peptide-centric local stability assay extends protein–ligand identification to membrane proteins, tissues and bacteria” (Nature Structural & Molecular Biology, 2025).

These targets were tested with CN[C@@H]1C[C@H]2O[C@@](C)([C@@H]1OC)n1c3ccccc3c3c4c(c5c6ccccc6n2c5c31)C(=O)NC4 [staurosporine] (assay: log2 fold change of tryptic peptide abundance, ligand vs vehicle (limited proteolysis) (log2 ratio); higher = more trypsin-susceptible (destabilized)). Conditions: ligand concentration: 20 uM; sample: mouse liver crude lysate; replicate design: treated separately.

Sequence of UniProt Q8C5L7 (Q8C5L7 whole entry): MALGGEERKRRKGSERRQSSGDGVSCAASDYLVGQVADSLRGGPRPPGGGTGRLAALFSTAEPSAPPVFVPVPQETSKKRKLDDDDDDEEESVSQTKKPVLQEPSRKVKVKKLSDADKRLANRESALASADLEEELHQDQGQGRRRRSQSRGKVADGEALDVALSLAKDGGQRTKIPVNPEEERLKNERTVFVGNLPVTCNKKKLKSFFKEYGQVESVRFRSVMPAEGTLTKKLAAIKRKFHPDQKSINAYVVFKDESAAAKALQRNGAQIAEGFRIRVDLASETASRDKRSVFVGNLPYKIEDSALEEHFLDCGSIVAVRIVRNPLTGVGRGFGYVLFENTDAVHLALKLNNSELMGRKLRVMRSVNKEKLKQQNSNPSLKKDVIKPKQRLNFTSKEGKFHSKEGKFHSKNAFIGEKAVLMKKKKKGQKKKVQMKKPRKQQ
Sequence of UniProt Q5EG47 (Q5EG47 whole entry): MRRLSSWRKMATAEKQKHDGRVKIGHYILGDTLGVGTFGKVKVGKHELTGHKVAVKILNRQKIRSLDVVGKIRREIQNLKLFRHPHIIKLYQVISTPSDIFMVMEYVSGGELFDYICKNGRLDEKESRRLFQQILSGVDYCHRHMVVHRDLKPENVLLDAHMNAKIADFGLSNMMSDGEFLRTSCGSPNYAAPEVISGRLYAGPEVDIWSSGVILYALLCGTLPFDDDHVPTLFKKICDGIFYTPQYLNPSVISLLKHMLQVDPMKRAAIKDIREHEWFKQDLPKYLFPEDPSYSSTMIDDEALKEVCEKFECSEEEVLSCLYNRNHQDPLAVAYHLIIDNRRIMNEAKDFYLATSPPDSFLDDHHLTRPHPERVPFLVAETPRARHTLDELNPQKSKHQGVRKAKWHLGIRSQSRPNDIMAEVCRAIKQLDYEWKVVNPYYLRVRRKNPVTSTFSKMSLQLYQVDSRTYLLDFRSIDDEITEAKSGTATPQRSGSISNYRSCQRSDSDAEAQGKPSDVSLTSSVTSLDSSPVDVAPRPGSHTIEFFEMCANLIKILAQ
Sequence of UniProt Q8JZY4 (Q8JZY4 whole entry): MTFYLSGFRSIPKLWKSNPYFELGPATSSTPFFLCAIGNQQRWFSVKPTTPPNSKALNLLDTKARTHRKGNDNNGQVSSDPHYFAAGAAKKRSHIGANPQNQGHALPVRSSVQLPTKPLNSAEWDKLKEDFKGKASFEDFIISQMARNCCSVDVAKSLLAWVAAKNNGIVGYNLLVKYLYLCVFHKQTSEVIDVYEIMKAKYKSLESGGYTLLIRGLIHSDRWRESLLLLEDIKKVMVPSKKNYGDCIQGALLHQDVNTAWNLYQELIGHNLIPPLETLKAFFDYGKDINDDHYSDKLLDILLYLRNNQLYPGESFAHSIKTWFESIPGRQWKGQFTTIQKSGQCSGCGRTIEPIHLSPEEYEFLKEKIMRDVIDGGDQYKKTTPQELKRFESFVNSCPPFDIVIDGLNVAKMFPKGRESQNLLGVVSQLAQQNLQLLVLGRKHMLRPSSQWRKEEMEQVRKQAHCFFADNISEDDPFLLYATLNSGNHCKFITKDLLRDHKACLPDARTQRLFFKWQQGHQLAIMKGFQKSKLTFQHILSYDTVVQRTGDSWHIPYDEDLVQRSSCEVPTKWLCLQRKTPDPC
Sequence of UniProt Q5F2E8 (Q5F2E8 whole entry): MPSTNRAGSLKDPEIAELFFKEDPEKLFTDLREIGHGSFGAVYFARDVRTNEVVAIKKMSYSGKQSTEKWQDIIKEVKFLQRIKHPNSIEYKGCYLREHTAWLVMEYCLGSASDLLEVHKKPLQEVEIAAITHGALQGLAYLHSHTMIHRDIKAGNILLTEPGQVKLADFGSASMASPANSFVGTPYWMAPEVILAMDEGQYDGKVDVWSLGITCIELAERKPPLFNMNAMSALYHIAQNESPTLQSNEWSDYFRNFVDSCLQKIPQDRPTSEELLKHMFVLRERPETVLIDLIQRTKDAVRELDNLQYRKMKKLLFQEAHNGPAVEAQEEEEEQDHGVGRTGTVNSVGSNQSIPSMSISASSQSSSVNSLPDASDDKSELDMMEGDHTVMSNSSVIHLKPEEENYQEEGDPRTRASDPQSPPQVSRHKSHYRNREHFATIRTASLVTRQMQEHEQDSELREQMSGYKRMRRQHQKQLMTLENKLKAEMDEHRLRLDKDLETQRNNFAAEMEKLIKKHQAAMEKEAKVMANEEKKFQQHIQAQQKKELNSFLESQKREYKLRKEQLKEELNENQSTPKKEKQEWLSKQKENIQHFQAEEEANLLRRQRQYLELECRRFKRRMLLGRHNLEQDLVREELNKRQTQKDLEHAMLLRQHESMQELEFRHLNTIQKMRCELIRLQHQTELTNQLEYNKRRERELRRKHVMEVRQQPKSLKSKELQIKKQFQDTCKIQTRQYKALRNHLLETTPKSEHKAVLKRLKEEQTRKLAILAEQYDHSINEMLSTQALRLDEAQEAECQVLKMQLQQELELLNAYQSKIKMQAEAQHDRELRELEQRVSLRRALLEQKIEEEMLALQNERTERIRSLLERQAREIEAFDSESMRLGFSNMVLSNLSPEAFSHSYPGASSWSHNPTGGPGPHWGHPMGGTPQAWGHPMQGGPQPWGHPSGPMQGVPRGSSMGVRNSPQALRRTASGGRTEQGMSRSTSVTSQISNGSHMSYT
Sequence of UniProt Q60932 (Q60932 whole entry): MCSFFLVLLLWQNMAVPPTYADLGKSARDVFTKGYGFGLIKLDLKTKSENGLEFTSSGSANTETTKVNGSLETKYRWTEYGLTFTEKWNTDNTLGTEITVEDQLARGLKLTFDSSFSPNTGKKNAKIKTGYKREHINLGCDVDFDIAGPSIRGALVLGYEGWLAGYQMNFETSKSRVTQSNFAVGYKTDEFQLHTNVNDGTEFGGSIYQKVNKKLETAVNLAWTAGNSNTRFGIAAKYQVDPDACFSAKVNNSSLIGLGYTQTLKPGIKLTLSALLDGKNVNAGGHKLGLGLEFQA
Sequence of UniProt Q9WVJ2 (Q9WVJ2 whole entry): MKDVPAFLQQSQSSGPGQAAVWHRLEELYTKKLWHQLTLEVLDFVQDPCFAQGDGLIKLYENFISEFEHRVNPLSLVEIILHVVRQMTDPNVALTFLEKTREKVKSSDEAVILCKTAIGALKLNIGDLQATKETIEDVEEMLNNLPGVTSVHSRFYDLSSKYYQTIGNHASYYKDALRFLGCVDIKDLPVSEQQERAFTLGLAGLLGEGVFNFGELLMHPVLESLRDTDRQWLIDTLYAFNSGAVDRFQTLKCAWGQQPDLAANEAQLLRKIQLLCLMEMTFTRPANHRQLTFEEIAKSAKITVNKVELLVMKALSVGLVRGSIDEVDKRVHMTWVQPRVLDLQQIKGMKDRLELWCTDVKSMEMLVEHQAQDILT
Sequence of UniProt Q99JT2 (Q99JT2 whole entry): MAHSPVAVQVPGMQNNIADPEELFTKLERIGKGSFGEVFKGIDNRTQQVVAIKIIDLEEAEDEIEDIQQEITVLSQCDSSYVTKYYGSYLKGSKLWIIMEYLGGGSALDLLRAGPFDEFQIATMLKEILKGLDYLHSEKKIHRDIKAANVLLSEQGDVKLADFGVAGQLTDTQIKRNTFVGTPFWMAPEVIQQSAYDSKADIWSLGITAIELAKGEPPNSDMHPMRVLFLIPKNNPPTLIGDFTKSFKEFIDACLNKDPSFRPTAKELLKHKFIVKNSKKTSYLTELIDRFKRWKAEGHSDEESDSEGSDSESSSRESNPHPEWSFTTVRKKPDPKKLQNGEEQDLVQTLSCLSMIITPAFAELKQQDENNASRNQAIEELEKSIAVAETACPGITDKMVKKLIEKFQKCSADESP

Row | Target | log2 fold change
1 | UniProt Q5EG47 (peptide sequence: DLKPENVLLDAHMNAK, peptide start residue: 150) | -4.22
2 | UniProt Q9WVJ2 (peptide sequence: GSIDEVDKR, peptide start residue: 322) | -0.456
3 | UniProt Q60932 (peptide sequence: LTFDSSFSPNTGKK, peptide start residue: 110) | -0.605
4 | UniProt Q8JZY4 (peptide sequence: YLYLCVFHK, peptide start residue: 178) | 0.47
5 | UniProt Q5F2E8 (peptide sequence: AGNILLTEPGQVK, peptide start residue: 150) | -2.13
6 | UniProt Q99JT2 (peptide sequence: LADFGVAGQLTDTQIKR, peptide start residue: 156) | -0.843
7 | UniProt Q8C5L7 (peptide sequence: NGAQIAEGFR, peptide start residue: 267) | 0.659
